# Data reported in PubChem BioAssay (EPA / NIEHS).
# Records with an inconclusive call do not appear. The source made the active and inactive calls. How the source made its calls, unless noted: active means hit-call score of the fitted dose curve at least 0.9, where 1 is the maximum; inactive means score below 0.9.
# Columns and labels:
# [1] = target: human Retinoid X Receptor beta (RXRb), RXRB (gene 6257) (UniProt P28702); assay: ATG_RXRb_TRANS: Attagene TRANS-FACTORIAL HepG2 Assay for human Retinoid X Receptor beta (RXRb) (AID 2283013; active means hit-call score of the fitted dose curve at least 0.9, where 1 is the maximum)
# human Retinoid X Receptor beta (RXRb), RXRB (gene 6257), sequence (P28702 whole entry, looked up, the tested form may be a part): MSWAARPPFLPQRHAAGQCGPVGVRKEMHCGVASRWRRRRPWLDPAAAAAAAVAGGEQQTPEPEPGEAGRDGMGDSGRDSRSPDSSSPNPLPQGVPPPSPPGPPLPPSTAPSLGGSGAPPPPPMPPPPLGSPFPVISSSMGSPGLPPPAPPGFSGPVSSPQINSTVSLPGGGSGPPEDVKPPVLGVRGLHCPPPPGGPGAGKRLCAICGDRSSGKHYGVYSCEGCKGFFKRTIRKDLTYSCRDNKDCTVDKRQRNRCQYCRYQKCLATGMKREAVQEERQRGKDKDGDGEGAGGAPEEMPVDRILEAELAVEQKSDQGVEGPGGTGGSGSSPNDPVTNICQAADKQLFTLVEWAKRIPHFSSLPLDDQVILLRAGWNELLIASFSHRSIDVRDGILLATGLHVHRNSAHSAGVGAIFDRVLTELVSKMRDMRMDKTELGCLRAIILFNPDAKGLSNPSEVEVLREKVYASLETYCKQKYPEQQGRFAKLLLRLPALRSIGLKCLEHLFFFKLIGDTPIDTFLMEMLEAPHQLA
# How it was run: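 After a 24 h incubation with test chemical, transfected HepG2 cells carrying NR-Gal4 fusions and GAL4-UAS reporter transcription units yield RNA whose reporter cDNA is FAM-labelled, HpaI-cut and sized by capillary electrophoresis; increases over DMSO are scored.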
# [2] = target: human Thyroid Receptor alpha (THRa1), THRA (gene 7067) (UniProt P10827); assay: ATG_THRa1_TRANS: Attagene TRANS-FACTORIAL HepG2 Assay for human Thyroid Receptor alpha (THRa1) (AID 2283014; active means hit-call score of the fitted dose curve at least 0.9, where 1 is the maximum)
# human Thyroid Receptor alpha (THRa1), THRA (gene 7067), sequence (P10827 whole entry, looked up, the tested form may be a part): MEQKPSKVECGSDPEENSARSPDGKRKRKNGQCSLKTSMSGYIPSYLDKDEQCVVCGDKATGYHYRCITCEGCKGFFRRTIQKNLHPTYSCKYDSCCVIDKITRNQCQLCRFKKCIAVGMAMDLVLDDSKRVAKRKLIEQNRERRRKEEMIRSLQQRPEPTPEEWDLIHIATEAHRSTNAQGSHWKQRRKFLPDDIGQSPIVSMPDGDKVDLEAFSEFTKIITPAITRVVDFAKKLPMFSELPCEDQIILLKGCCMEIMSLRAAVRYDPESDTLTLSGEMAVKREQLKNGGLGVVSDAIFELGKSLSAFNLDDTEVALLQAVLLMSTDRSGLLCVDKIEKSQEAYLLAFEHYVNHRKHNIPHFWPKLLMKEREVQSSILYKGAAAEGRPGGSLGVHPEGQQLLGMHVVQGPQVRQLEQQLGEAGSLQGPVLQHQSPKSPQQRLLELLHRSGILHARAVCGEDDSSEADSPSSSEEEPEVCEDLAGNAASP
# How it was run: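 Measured here is mRNA from a GAL4-UAS reporter in transfected HepG2 cells carrying a Gal4-fused receptor, 24 h post-dose. DMSO served as negative control and baseline.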
# [3] = target: human Vitamin D Receptor (VDR), VDR (gene 7421) (UniProt P11473); assay: ATG_VDR_TRANS: Attagene TRANS-FACTORIAL HepG2 Assay for human Vitamin D Receptor (VDR) (AID 2283022; active means hit-call score of the fitted dose curve at least 0.9, where 1 is the maximum)
# human Vitamin D Receptor (VDR), VDR (gene 7421), sequence (P11473 whole entry, looked up): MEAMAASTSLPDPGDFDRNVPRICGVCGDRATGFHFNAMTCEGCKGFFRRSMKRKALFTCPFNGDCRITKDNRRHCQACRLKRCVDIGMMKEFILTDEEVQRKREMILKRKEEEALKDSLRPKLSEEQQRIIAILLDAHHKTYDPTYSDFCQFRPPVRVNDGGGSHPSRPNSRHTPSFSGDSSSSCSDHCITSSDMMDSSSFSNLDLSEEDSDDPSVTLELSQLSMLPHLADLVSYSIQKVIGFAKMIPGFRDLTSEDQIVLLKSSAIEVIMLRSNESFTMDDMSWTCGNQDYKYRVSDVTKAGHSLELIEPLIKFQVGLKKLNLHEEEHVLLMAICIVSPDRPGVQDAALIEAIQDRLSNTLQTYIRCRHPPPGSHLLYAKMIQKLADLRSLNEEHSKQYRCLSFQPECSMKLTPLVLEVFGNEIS
# How it was run: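 Multiplexed TRANS reporter in HepG2; 24 h treatment; reporter mRNA by RT-PCR plus capillary electrophoresis; upregulation scored relative to DMSO.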
# [4] = read-out: E-selectin (Homo sapiens) (UniProt P16581); assay: BSK_3C_Eselectin: BioMAP Diversity Plus: 3C Assay for Eselectin Biomarker Activity (AID 2283015); conditions: primary human endothelial cells (HUVEC); actives raise or lower the signal;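 further: cell surface E-selectin protein quantified by ELISA 24 h after dosing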
# How it was run: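 Endpoint derived by bidirectional fitting against DMSO vehicle; signal is ELISA-detected E-selectin from primary HUVEC at 24 h post-dosing, with parallel SRB staining (0.1% SRB, 560 nm) flagging cytotoxicity.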
# [5] = read-out: Interleukin-1 alpha (IL1a), IL1A (gene 3552); assay: BSK_BE3C_IL1a: BioMAP Diversity Plus: BE3C Assay for Interleukin-1 alpha (IL1a) Biomarker Activity (AID 2283016); conditions: primary human bronchial epithelial cells; actives raise or lower the signal
# How it was run: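 Measured in human lung primary bronchial epithelial cells: IL-1a by ELISA at 24 h after dosing, with bidirectional fitting against DMSO.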
# [6] = read-out: Monocyte Chemoattractant Protein-1 (MCP1), CCL2 (gene 6347); assay: BSK_3C_MCP1: BioMAP Diversity Plus: 3C Assay for Monocyte Chemoattractant Protein-1 (MCP1) Biomarker Activity (AID 2283017); conditions: primary human endothelial cells (HUVEC); actives raise or lower the signal
# How it was run: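 Using human vascular primary endothelium, researchers measured MCP-1 by ELISA 24 h after treatment, with DMSO serving as negative control for bidirectional fitting.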
# [7] = read-out: Monocyte Chemoattractant Protein-1 (MCP1), CCL2 (gene 6347); assay: BSK_4H_MCP1: BioMAP Diversity Plus: 4H Assay for Monocyte Chemoattractant Protein-1 (MCP1) Biomarker Activity (AID 2283018); conditions: primary human endothelial cells (HUVEC); actives raise or lower the signal
# How it was run: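 Primary human umbilical vein endothelium is exposed to chemical for 24 h before MCP-1 is assayed by ELISA. Concentration-response fitted bidirectionally relative to DMSO.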
# [8] = read-out: Human Leukocyte Antigen - DR isotype (HLADR), HLA-DRA (gene 3122); assay: BSK_3C_HLADR: BioMAP Diversity Plus: 3C Assay for Human Leukocyte Antigen - DR isotype (HLADR) Biomarker Activity (AID 2283019); conditions: primary human endothelial cells (HUVEC); actives raise or lower the signal;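 further: ELISA of cell-surface HLA-DR on HUVEC 24 h after dosing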
# How it was run: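 Compound added to primary HUVEC cultures, 24 h incubation, then HLA-DR determined by ELISA; endpoint derived by bidirectional fitting relative to DMSO negative control.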
# [9] = read-out: Interleukin-8 (IL8), CXCL8 (gene 3576); assay: BSK_3C_IL8: BioMAP Diversity Plus: 3C Assay for Interleukin-8 (IL8) Biomarker Activity (AID 2283020); conditions: primary human endothelial cells (HUVEC); actives raise or lower the signal
# How it was run: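 Using DMSO-treated wells as the baseline, bidirectional curve fitting was applied to ELISA-measured IL-8 from human umbilical vein endothelial cultures sampled 24 h after compound addition.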
# [10] = read-out: Monokine induced gamma interferon (MIG), CXCL9 (gene 4283); assay: BSK_3C_MIG: BioMAP Diversity Plus: 3C Assay for Monokine induced gamma interferon (MIG) Biomarker Activity (AID 2283021); conditions: primary human endothelial cells (HUVEC); actives raise or lower the signal
# How it was run: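 ELISA-measured MIG in dosed HUVEC 3C cultures at 24 h, analysed by bidirectional fitting with DMSO defining baseline activity.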
# [11] = BSK_3C_SRB: Viability Assessment in the BioMAP Diversity Plus: 3C Assay (AID 2283023); conditions: primary human endothelial cells (HUVEC);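 further: cells read 24 h after compound dosing; fitted both ways against DMSO so a hit may be signal rise or drop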
# How it was run: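 Overt cytotoxicity is gauged in parallel confluent HUVEC cultures by SRB total-protein staining at the time of biomarker measurement, 24 h after dosing. Gain or loss of signal is fitted versus DMSO.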
# [12] = read-out: Matrix Metallopeptidase 1 (MMP1), MMP1 (gene 4312); assay: BSK_BE3C_MMP1: BioMAP Diversity Plus: BE3C Assay for Matrix Metallopeptidase 1 (MMP1) Biomarker Activity (AID 2283024); conditions: primary human bronchial epithelial cells; actives raise or lower the signal
# How it was run: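 In this multiplexed primary-cell system, human bronchial epithelium received chemicals for 24 h before an ELISA for MMP1. Values reflect bidirectional fits normalised to the DMSO baseline.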
# [13] = BSK_3C_Vis: BioMAP Diversity Plus: 3C Assay for Morphology Visualization (AID 2283025); conditions: primary human endothelial cells (HUVEC);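 further: fitted both ways so gain or loss versus DMSO counts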
# How it was run: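 Light-microscopy morphology readout, 24 h exposure, human primary umbilical vein endothelium; analysed relative to DMSO with bidirectional fitting.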
# [14] = read-out: Pselectin, SELP (gene 6403); assay: BSK_4H_Pselectin: BioMAP Diversity Plus: 4H Assay for Pselectin Biomarker Activity (AID 2283026); conditions: primary human endothelial cells (HUVEC); actives raise or lower the signal
# How it was run: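 Bidirectional fits against DMSO gave the endpoint. Cells: primary human umbilical vein endothelium, chemical-treated for 24 h before ELISA detection of P-selectin.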
# [15] = BSK_4H_SRB: Viability Assessment in the BioMAP Diversity Plus: 4H Assay (AID 2283027); conditions: primary human endothelial cells (HUVEC);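 further: cells exposed to compound for 24 h before staining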
# How it was run: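 HUVEC, 24 h post-dose; 10% TCA fix, 0.1% SRB stain, A560 nm. Total protein = overt cytotoxicity, parallel to biomarker read. Bidirectional fit vs DMSO baseline.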
# [16] = read-out: Thrombomodulin, THBD (gene 7056); assay: BSK_3C_Thrombomodulin: BioMAP Diversity Plus: 3C Assay for Thrombomodulin Biomarker Activity (AID 2283029); conditions: primary human endothelial cells (HUVEC); actives raise or lower the signal
# How it was run: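 In a multiplexed primary-cell system, human umbilical vein endothelium received chemical and was assayed 24 h later for thrombomodulin by ELISA. Parallel cultures were SRB-stained (0.1% SRB after 10% TCA fixation, read at 560 nm) to flag cytotoxicity.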
# [17] = read-out: Urokinase-type plasminogen activator receptor (uPAR), PLAUR (gene 5329); assay: BSK_4H_uPAR: BioMAP Diversity Plus: 4H Assay for Urokinase-type plasminogen activator receptor (uPAR) Biomarker Activity (AID 2283030); conditions: primary human endothelial cells (HUVEC); actives raise or lower the signal
# How it was run: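 Endpoint derived via bidirectional curve fitting against DMSO baseline; readout was ELISA detection of uPAR on umbilical vein endothelial cells at 24 h post-treatment, with SRB-stained parallel cultures assessing cytotoxicity.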
# E-selectin (Homo sapiens), sequence (P16581 whole entry, looked up): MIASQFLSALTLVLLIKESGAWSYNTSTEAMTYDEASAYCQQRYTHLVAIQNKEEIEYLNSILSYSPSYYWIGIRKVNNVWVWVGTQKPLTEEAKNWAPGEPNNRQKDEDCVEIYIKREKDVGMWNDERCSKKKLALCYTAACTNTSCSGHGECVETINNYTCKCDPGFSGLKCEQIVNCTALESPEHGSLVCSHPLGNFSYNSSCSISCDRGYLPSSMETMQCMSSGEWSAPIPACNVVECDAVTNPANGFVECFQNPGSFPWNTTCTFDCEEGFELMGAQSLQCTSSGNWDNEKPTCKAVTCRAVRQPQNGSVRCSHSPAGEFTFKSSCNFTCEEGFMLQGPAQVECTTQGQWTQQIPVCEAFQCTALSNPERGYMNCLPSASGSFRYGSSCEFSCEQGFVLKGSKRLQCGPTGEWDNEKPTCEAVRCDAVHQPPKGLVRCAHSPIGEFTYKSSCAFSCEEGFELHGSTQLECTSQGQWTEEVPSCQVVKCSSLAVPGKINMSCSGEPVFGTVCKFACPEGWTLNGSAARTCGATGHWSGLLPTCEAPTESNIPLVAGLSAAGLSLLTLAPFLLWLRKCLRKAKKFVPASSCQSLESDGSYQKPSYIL
structure (smiles),measurement,setting,value
C=C(C)C(=O)Nc1ccc(Cl)c(Cl)c1,AC50,[1],41 µM (active)
same,outcome,[2],inactive
same,outcome,[3],inactive
CC(C)(C)c1cc(CCC(=O)NN)cc(C(C)(C)C)c1O,outcome,[1],inactive
same,outcome,[3],inactive
CC(=O)C=CC1=C(C)CCCC1(C)C,AC50,[1],43.9 µM (active)
same,outcome,[3],inactive
O=S(=O)(O)c1cccc2c(S(=O)(=O)O)cccc12,outcome,[1],inactive
same,outcome,[3],inactive
CCCC/C=C\CCCCCCCCCC=O,AC50,[1],6.07 µM (active)
CC(C)(C#N)c1cc(Cn2cncn2)cc(C(C)(C)C#N)c1,outcome,[1],inactive
same,outcome,[3],inactive
O=C(O)c1snc(Cl)c1Cl,outcome,[1],inactive
same,outcome,[3],inactive
Clc1sc(Cl)c(Cl)c1Cl,outcome,[1],inactive
CCOc1ccccc1OCC,outcome,[1],inactive
same,outcome,[2],inactive
CCCCCCCCCCCCCCCCCC(=O)OCC(CC)CCCC (stereo not drawn),outcome,[1],inactive
same,outcome,[4],inactive
same,outcome,[5],inactive
same,outcome,[6],inactive
same,outcome,[7],inactive
same,outcome,[8],inactive
same,outcome,[9],inactive
same,outcome,[10],inactive
same,outcome,[3],inactive
same,outcome,[11],inactive
same,outcome,[12],inactive
same,outcome,[13],inactive
same,outcome,[14],inactive
same,outcome,[15],inactive
same,outcome,[16],inactive
same,outcome,[17],inactive
CNC[C@H](O)c1cccc(O)c1,AC50,[1],33.9 µM (active)
same,outcome,[2],inactive
same,outcome,[4],inactive
same,outcome,[5],inactive
same,outcome,[6],inactive
same,outcome,[7],inactive
same,outcome,[8],inactive
same,outcome,[9],inactive
same,outcome,[10],inactive
same,outcome,[3],inactive
same,outcome,[11],inactive
same,outcome,[12],inactive
same,outcome,[13],inactive
same,outcome,[14],inactive
same,outcome,[15],inactive
same,outcome,[16],inactive
same,outcome,[17],inactive
CSc1nc(NC2CC2)nc(NC(C)(C)C)n1,AC50,[1],22.7 µM (active)
same,outcome,[2],inactive
COc1cc(C=O)ccc1OC(=O)C(C)C,outcome,[1],inactive
same,outcome,[2],inactive
same,outcome,[4],inactive
same,outcome,[5],inactive
same,outcome,[6],inactive
same,outcome,[7],inactive
same,outcome,[8],inactive
same,outcome,[9],inactive
same,outcome,[10],inactive
same,outcome,[3],inactive
same,outcome,[11],inactive
same,outcome,[12],inactive
same,outcome,[14],inactive
same,outcome,[15],inactive
same,outcome,[16],inactive
same,outcome,[17],inactive
